Data taken from PubChem BioAssay (NCATS).
Where “and” joins values, the source holds several entries; their conditions need not be identical. Identical values can stand only once. Results filed as inconclusive are left out. Values without a mark were called inactive. Calls of active or inactive are those of the source. The call rests on the fitted dose curve; in most records, active means well fitted cell-killing curve with a large enough effect in the repeat runs; inconclusive means weak or mixed curves; inactive means flat fitted curve, though single readings scatter.

assay: qHTS assay for small molecule agonists of the antioxidant response element (ARE) signaling pathway measured by Nrf2-dependant transcriptional activity - cell viability counter screen (AID 720653); settings: ARE-bla HepG2 viability, CellTiter-Glo ATP luminescence, 16 h; max response: stronger effect = lower value
Excerpt: National Center for Advancing Translational Sciences [NCATS] NIH Chemical Genomics Center [NCGC] U.S. Environmental Protection Agency [EPA] National Institutes of Environmental Health Sciences [NIEHS] National Toxicology Program [NTP] Assay Overview: Oxidative stress has been implicated in the pathogenesis of a variety of diseases ranging from cancer to neurodegeneration. The antioxidant response element (ARE) signaling pathway plays an important role in the amelioration of oxidative stress. The CellSensor ARE-bla HepG2 cell line (Invitrogen) can be used for analyzing the Nrf2/antioxidant response signaling pathway. Nrf2 (NF-E2-related factor 2) and Nrf1 are transcription factors that bind to AREs and activate these genes. The CellSensor ARE-bla HepG2 cell line contains a beta-lactamase reporter gene under control of the Antioxidant Response Element (ARE) stably integrated into HepG2 cells. The activation of the report gene under culture conditions can be detected by fluorescence intensity. The cytotoxicity of the compounds against the ARE-bla HepG2 cell line was quantified by measuring the intracellular ATP content.
Assay Protocol Summary: ARE-bla HepG2 cells were dispensed at 2,000 cells/5 ul/well in 1536-well black wall/clear bottom plates using a Multidrop Combi (ThermoFisher Scientific, Waltham, MA) dispenser. After the assay plates were incubated at 37C/5% CO2 for 5 hrs, 23 nL of compounds dissolved in DMSO, positive controls or DMSO only was transferred to the assay plate by a pintool work station (Kalypsys, San Diego, CA). The plates were incubated at 37C/5% CO2 for 16 hrs. After 1 uL of LiveBLAzer B/G FRET substrate was added using a Flying Reagent Dispenser (FRD) (Aurora Discovery, San Diego, CA), the assay plates were incubated at room temperature for 2 hrs. The fluorescence intensity was measured by an Envision (PerkinElmer, Shelton, CT) plate reader. Cell viability using CellTiter Glo viability assay (Promega, Madison, WI) was also measured by adding 4 ul/well of CellTiter-Glo reagent into the same assay plate using a FRD. After 30 min incubation at room temperature, the luminescence intensity in the plates was measured using a ViewLux (PerkinElmer) plate reader.
On the % scale 0 is the no-effect control and ±100 the full control effect; potency means the concentration at half of the fitted maximal effect.

SMILES	max response	Potency
O=C1NC(=O)C(c2ccccc2)(c2ccccc2)N1	-13.1% and -3.11% and 0.97%	–
CCCCC1C(=O)N(c2ccccc2)N(c2ccccc2)C1=O	4.44% and 1.83%	–
O=C(O)Cc1cccc2ccccc12	-3.63% and 1.79%	–
O=c1[nH]cnc2c1ncn2[C@H]1CC[C@@H](CO)O1	7.68% and 6.47%	–
CC1=C(/C=C/C(C)=C/C=C/C(C)=C/C(=O)Nc2ccc(O)cc2)C(C)(C)CCC1	–	44.7 µM (active)
CC(=O)N[C@@H](CS)C(=O)O	3.38%	–
O=C(O)c1cc(-c2ccccc2)nc2ccccc12	-16.1%	–
CN(C)CCC(c1ccccc1)c1ccccn1 (stereo not drawn)	-6.47%	–
CCCNC(=O)NS(=O)(=O)c1ccc(Cl)cc1	9.19% and -14.5%	–
O=c1c(O)c(-c2ccc(O)cc2)oc2cc(O)cc(O)c12	-6.13% and -4.97%	–
CC/C(=C(\c1ccccc1)c1ccc(OCCN(C)C)cc1)c1ccccc1	-20.9%	–
O=c1c(-c2ccc(O)cc2)coc2cc(O)ccc12	-5.4% and -12%	–
O=c1cc(-c2ccc(O)cc2)oc2cc(O)cc(O)c12	-5.98% and -9.88%	–
O=c1cc(-c2ccccc2)oc2cc(O)cc(O)c12	-2.85%	–
CC(C)OC(=O)C(C)(C)Oc1ccc(C(=O)c2ccc(Cl)cc2)cc1	3.55%	–
CC(=O)O[C@]1(C(C)=O)CC[C@H]2[C@@H]3C=C(Cl)C4=CC(=O)[C@@H]5C[C@@H]5[C@]4(C)[C@H]3CC[C@@]21C	-29.6% and -20.9%	–
CC(=O)c1ccc(S(=O)(=O)NC(=O)NC2CCCCC2)cc1	2.45% and -5.62%	–
CCn1cc(C(=O)O)c(=O)c2ccc(C)nc21	11.7% and 3.46%	–
